Data reported in PubChem BioAssay (EPA / NIEHS).
Several values for one entry are separate records, joined by “and”; a condition that tells them apart may be missing. Equal values may be shown once. Results filed as inconclusive are left out. Activity calls are given as the source filed them. Rule for the calls, unless noted: active = hit-call score of the fitted dose curve at least 0.9, where 1 is the maximum; inactive = score below 0.9.

What was measured:
[1] = BSK_LPS_SRB: Viability Assessment in the BioMAP Diversity Plus: LPS Assay (AID 2283079); details: primary human HUVEC with PBMC;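 note: total protein by sulforhodamine B absorbance as a cytotoxicity measure; measured one day after compound addition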
In short: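 SRB viability endpoint: cells fixed with 10% TCA, stained with 0.1% SRB, read at 560 nm, 24 h post-dose. HUVEC/PBMC co-culture; signal change in either direction scored relative to DMSO.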

[2] = read-out: Interleukin-1 alpha (IL1a), IL1A (gene 3552); assay: BSK_LPS_IL1a: BioMAP Diversity Plus: LPS Assay for Interleukin-1 alpha (IL1a) Biomarker Activity (AID 2283080); details: primary human HUVEC with PBMC; actives raise or lower the signal
In short: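 Readout is IL-1a level by ELISA, 24 h post-dose, fitted as gain or loss relative to DMSO. System: LPS-activated human primary co-culture of vascular endothelium and peripheral blood mononuclear cells, with parallel SRB total-protein cytotoxicity.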

[3] = read-out: Monocyte Chemoattractant Protein-1 (MCP1), CCL2 (gene 6347); assay: BSK_LPS_MCP1: BioMAP Diversity Plus: LPS Assay for Monocyte Chemoattractant Protein-1 (MCP1) Biomarker Activity (AID 2283081); details: primary human HUVEC with PBMC; actives raise or lower the signal;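 for AC50: secreted MCP-1 protein quantified by ELISA in culture supernatant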
In short: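 Secreted MCP-1 read by ELISA at 24 h post-dosing in an LPS-activated co-culture of endothelial cells with peripheral blood mononuclear cells. Fits run in both directions, DMSO as baseline; parallel SRB staining tracks overt cytotoxicity.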

[4] = BSK_LPS_PGE2: BioMAP Diversity Plus: LPS Assay for Prostaglandin E2 (PGE2) Biomarker Activity (AID 2283082); details: primary human HUVEC with PBMC; actives raise or lower the signal;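 for AC50: secreted prostaglandin E2 measured by ELISA in LPS-stimulated co-culture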
In short: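 HUVEC plus human PBMC co-culture stimulated with LPS; secreted PGE2 quantified by ELISA 24 h after chemical dosing. Activity fitted bidirectionally against DMSO baseline; parallel SRB staining (0.1% SRB after 10% TCA fixation, 560 nm) flags overt cytotoxicity.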

[5] = read-out: Macrophage colony-stimulating factor (MCSF), CSF1 (gene 1435); assay: BSK_LPS_MCSF: BioMAP Diversity Plus: LPS Assay for Macrophage colony-stimulating factor (MCSF) Biomarker Activity (AID 2283083); details: primary human HUVEC with PBMC; actives raise or lower the signal
In short: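 Bidirectional fitting against DMSO was applied to M-CSF levels read by ELISA at 24 h post-dose. The system pairs human umbilical vein endothelium with peripheral blood mononuclear cells; parallel SRB staining tracked cytotoxicity.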

[6] = read-out: Tissue Factor, F3 (gene 2152); assay: BSK_LPS_TissueFactor: BioMAP Diversity Plus: LPS Assay for Tissue Factor Biomarker Activity (AID 2283084); details: primary human HUVEC with PBMC; actives raise or lower the signal
In short: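 Compound was added to an endothelial cell/PBMC co-culture, and after 24 h tissue factor (CD142) was read by ELISA. Gain or loss of signal was fitted against a DMSO baseline, and parallel SRB staining (560 nm) tracked overt cytotoxicity.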

[7] = read-out: Tumor necrosis factor (Homo sapiens) (UniProt P01375); assay: BSK_LPS_TNFa: BioMAP Diversity Plus: LPS Assay for Tumour Necrosis Factor alpha (TNFa) Biomarker Activity (AID 2283085); details: primary human HUVEC with PBMC; actives raise or lower the signal
In short: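 Human umbilical vein endothelial cells co-cultured with PBMC and stimulated with LPS. TNFa was measured by ELISA 24 h after chemical dosing, fitted bidirectionally relative to DMSO.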

[8] = read-out: Vascular cell adhesion molecule 1 (VCAM1), VCAM1 (gene 7412); assay: BSK_LPS_VCAM1: BioMAP Diversity Plus: LPS Assay for Vascular cell adhesion molecule 1 (VCAM1) Biomarker Activity (AID 2283086); details: primary human HUVEC with PBMC; actives raise or lower the signal
In short: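 Human umbilical vein endothelial cells co-cultured with PBMC and stimulated with LPS; VCAM-1 measured by ELISA 24 h after dosing. Bidirectional curve fitting against DMSO baseline; cytotoxicity tracked in parallel by SRB total-protein staining.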

CD38, CD38 (gene 952) = assay: BSK_SAg_CD38: BioMAP Diversity Plus: SAg Assay for CD38 Biomarker Activity (AID 2283087); details: primary human HUVEC with PBMC; actives raise or lower the signal
In short: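 Human HUVEC plus PBMC co-culture stimulated with superantigen; CD38 measured by ELISA 24 h after chemical dosing. Fluorescence read-out, bidirectional fit against DMSO; cytotoxicity tracked in parallel by SRB and Alamar Blue.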

CD40, CD40 (gene 958) = assay: BSK_SAg_CD40: BioMAP Diversity Plus: SAg Assay for CD40 Biomarker Activity (AID 2283088); details: primary human HUVEC with PBMC; actives raise or lower the signal
In short: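 CD40 is measured by fluorescence ELISA in an endothelial/PBMC primary human co-culture at 24 h post-dose. Fitting is bidirectional, DMSO baseline. Parallel SRB staining (560 nm) flags cytotoxicity.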

CD69, CD69 (gene 969) = assay: BSK_SAg_CD69: BioMAP Diversity Plus: SAg Assay for CD69 Biomarker Activity (AID 2283089); details: primary human HUVEC with PBMC; actives raise or lower the signal;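 for AC50: cell surface CD69 protein quantified by ELISA with fluorescence detection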
In short: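 HUVEC co-cultured with PBMC were dosed with chemical, and CD69 was measured by ELISA with fluorescence read-out 24 h later. Bidirectional curve fitting used DMSO as negative control and activity baseline.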

[9] = read-out: Monocyte Chemoattractant Protein-1 (MCP1), CCL2 (gene 6347); assay: BSK_SAg_MCP1: BioMAP Diversity Plus: SAg Assay for Monocyte Chemoattractant Protein-1 (MCP1) Biomarker Activity (AID 2283090); details: primary human HUVEC with PBMC; actives raise or lower the signal
In short: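 MCP-1 levels in the endothelial–PBMC SAg co-culture were quantified by ELISA at 24 h post-dosing; both increases and decreases versus DMSO scored. Cytotoxicity monitored by SRB total protein in parallel cultures.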

[10] = read-out: E-selectin (Homo sapiens) (UniProt P16581); assay: BSK_SAg_Eselectin: BioMAP Diversity Plus: SAg Assay for Eselectin Biomarker Activity (AID 2283091); details: primary human HUVEC with PBMC; actives raise or lower the signal
In short: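 Cell-surface E-selectin is read by ELISA at 24 h in the SAg co-culture of HUVEC and PBMC. Curves are fitted in both directions relative to DMSO. Parallel SRB total-protein staining tracks overt toxicity.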

[11] = read-out: Monokine induced gamma interferon (MIG), CXCL9 (gene 4283); assay: BSK_SAg_MIG: BioMAP Diversity Plus: SAg Assay for Monokine induced gamma interferon (MIG) Biomarker Activity (AID 2283092); details: primary human HUVEC with PBMC; actives raise or lower the signal
In short: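 HUVEC plus human PBMC co-culture, chemicals dosed and MIG (CXCL9) quantified by ELISA at 24 h. Bidirectional curve fitting against DMSO as negative control and baseline, so both gain and loss of signal count as activity.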

[12] = BSK_SAg_PBMCCytotoxicity: PBMC Cytotoxicity Assessment in the BioMAP Diversity Plus: SAg Assay (AID 2283093); details: primary human HUVEC with PBMC;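 note: PBMC viability measured as Alamar Blue reduction fluorescence at 546/580 nm; fitted both ways against DMSO so a hit may be loss or gain of signal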;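 for AC50: PBMC superantigen activated with SEB plus TSST-1 one hour after compound addition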
In short: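 Human umbilical vein endothelial cells co-cultured with PBMC; PBMC (75,000/well) pre-treated with compound 1 h, then activated with SEB and TSST-1 (20 ng/mL final each) for 90 h. Alamar Blue added 6 h, fluorescence 546/580 nm; bidirectional fit versus DMSO.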

[13] = read-out: Interleukin-8 (IL8), CXCL8 (gene 3576); assay: BSK_SAg_IL8: BioMAP Diversity Plus: SAg Assay for Interleukin-8 (IL8) Biomarker Activity (AID 2283094); details: primary human HUVEC with PBMC; actives raise or lower the signal
In short: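 Human umbilical vein endothelial cells co-cultured with PBMC, stimulated with superantigen; IL-8 measured by ELISA 24 h after chemical dosing. Bidirectional fitting versus DMSO; SRB staining in parallel cultures tracks cytotoxicity.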

[14] = BSK_SAg_Proliferation: Cell Proliferation Assessment in the BioMAP Diversity Plus: SAg Assay (AID 2283095); details: primary human HUVEC with PBMC
In short: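 Human umbilical vein endothelial cells co-cultured with PBMC; sulforhodamine B total-protein staining (0.1% SRB after 10% TCA fixation, absorbance 560 nm) at 96 h in sub-confluent culture. Fitted bidirectionally against DMSO.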

[15] = BSK_SAg_SRB: Viability Assessment in the BioMAP Diversity Plus: SAg Assay (AID 2283096); details: primary human HUVEC with PBMC;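 note: cells read one day after compound addition; hits may be either gain or loss of signal compared with DMSO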
In short: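 Endothelial/PBMC primary human co-culture; compound 24 h; fix 10% TCA, stain 0.1% SRB, A560; protein content as cytotoxicity proxy; bidirectional curve fit, DMSO = baseline.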

[16] = biological target: human CYP19A1, CYP19A1 (gene 1588) (UniProt P11511); assay: NVS_ADME_hCYP19A1: NovaScreen (NVS) CYP450-related Enzyme Activity (ADME) Assay for human CYP19A1 (AID 2283098; active = hit-call score of the fitted dose curve at least 0.9, where 1 is the maximum;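 note: potency for inhibitors seen as loss of fluorescent enzyme signal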)
Sequence of human CYP19A1, CYP19A1 (gene 1588) (P11511 whole entry, looked up): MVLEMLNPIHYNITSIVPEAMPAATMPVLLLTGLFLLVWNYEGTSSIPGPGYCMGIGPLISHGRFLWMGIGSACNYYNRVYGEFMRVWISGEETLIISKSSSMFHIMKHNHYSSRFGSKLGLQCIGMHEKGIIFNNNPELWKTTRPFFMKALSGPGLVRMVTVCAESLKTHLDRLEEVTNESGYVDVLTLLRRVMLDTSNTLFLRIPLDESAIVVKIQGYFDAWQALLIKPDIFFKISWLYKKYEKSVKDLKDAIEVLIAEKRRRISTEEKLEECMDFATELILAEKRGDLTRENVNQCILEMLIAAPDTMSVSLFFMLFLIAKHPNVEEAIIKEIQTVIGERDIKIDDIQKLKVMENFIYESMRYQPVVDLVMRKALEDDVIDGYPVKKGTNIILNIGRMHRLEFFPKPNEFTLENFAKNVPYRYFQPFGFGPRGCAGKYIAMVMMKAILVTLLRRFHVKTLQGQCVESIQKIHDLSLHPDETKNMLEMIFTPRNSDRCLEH
In short: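 Cell-free enzyme assay with recombinant protein and a specific fluorogenic substrate, read by fluorescence intensity 0.5 h after dosing. Primary screen ran in duplicate at 10 uM; actives were retested in concentration series. Loss of signal versus acetonitrile baseline.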

Measured: AC50

Sequence of Tumor necrosis factor (Homo sapiens) (P01375 whole entry, looked up): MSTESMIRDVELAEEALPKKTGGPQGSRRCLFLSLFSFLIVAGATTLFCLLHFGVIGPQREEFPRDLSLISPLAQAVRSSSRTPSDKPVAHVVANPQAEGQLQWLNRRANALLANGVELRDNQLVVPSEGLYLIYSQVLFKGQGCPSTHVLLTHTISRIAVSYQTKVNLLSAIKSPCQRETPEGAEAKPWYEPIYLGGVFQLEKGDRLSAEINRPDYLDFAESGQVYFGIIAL
Sequence of E-selectin (Homo sapiens) (P16581 whole entry, looked up): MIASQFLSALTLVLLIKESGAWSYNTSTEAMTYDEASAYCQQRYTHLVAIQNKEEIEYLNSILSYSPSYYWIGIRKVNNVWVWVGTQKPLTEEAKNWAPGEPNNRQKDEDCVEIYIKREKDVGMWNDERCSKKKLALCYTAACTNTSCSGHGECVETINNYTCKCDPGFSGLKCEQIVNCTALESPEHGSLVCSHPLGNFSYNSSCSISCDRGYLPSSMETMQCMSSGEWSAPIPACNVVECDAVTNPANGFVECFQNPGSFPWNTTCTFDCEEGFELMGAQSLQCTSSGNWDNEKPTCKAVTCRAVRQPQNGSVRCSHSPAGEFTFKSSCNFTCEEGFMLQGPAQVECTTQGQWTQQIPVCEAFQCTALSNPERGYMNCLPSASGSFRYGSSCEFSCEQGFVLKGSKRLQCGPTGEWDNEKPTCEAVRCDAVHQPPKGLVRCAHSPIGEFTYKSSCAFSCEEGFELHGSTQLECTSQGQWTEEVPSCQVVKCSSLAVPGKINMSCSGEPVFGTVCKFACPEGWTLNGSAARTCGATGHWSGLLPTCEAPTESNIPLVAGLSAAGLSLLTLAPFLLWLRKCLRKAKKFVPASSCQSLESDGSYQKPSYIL

CO/C=C(/C(=O)OC)c1ccccc1COc1cccc(C(F)(F)F)n1
active: [1] 10.6 µM | [3] 4.01 µM | [5] 12 µM | [7] 0.783 µM | [8] 13.4 µM | CD38, CD38 (gene 952) 6.48 µM | CD40, CD40 (gene 958) 7.75 µM | CD69, CD69 (gene 969) 5.07 µM | [9] 8.9 µM | [10] 6.75 µM | [11] 26.5 µM | [12] 1.17 µM | [13] 5.66 µM | [14] 4.57 µM | [15] 9.02 µM
inactive: [2] | [4] | [6]

C=CC(=O)NCNC(=O)C=C
not listed: [5] | [9] | [16]
inactive: all other assays above

Cc1cc(O)ccc1Cl
not listed: [5] | [16]
inactive: all other assays above

CCC(=O)O[C@H]1CC[C@H]2[C@@H]3CCC4=CC(=O)CC[C@]4(C)[C@H]3CC[C@]12C
active: [2] 31.9 µM | [3] 25.5 µM | [6] 30.8 µM | [7] 32.1 µM | [8] 30.5 µM | CD38, CD38 (gene 952) 36 µM | CD40, CD40 (gene 958) 31.9 µM | CD69, CD69 (gene 969) 31.1 µM | [10] 34.2 µM | [11] 35.7 µM | [12] 37.9 µM | [13] 29.8 µM | [14] 33.3 µM | [15] 29.4 µM
inactive: [4]

CC#Cc1cc(C)nc(Nc2ccccc2)n1
active: [4] 8.96 µM | [14] 28.3 µM
not listed: [5] | [9] | [16]
inactive: all other assays above

Cc1ccccc1[N+](=O)[O-]
not listed: [5] | [9] | [16]
inactive: all other assays above

CCC(C)(c1ccc(O)cc1)c1ccc(O)cc1
active: [1] 20 µM | [4] 13.3 µM | [8] 20 µM | CD38, CD38 (gene 952) 25.6 µM | CD40, CD40 (gene 958) 20 µM | CD69, CD69 (gene 969) 20 µM | [10] 16.8 µM | [12] 29.8 µM | [13] 16 µM | [14] 28.5 µM
inactive: [2] | [3] | [6] | [7] | [11] | [15]

CCNc1nc(NC(C)C)nc(SC)n1
active: [7] 5.99 µM | CD38, CD38 (gene 952) 14.9 µM
not listed: [5] | [9] | [16]
inactive: all other assays above

Cc1ccccc1O
active: [4] 3.97 µM
not listed: [5] | [16]
inactive: all other assays above

Nc1ccc(-c2ccc(N)cc2)cc1
active: [4] 8.27 µM
not listed: [5] | [16]
inactive: all other assays above

C[C@]12CCC(=O)C=C1CC[C@@H]1[C@@H]2CC[C@@]2(C)[C@H]1CC[C@]2(C)O
not listed: [5] | [16]
inactive: all other assays above

C[C@]12CCC(=O)C=C1CC[C@@H]1[C@@H]2CC[C@]2(C)C(=O)CC[C@@H]12
active: [15] 20 µM | [16] 5.03 µM and 5.63 µM and 1.44 µM
not listed: [5] | [9]
inactive: all other assays above
